Source: PubChem BioAssay AID2315 (National Center for Advancing Translational Sciences (NCATS), 2010)
Screen size: about 290,000 compounds; about 27,000 (9.3%) were called active. What follows is part of a selection rich in actives, with near analogues and random picks from the rest. Values without a mark were called inactive. No stated cut-off is given here; in the data, active means inhibition mostly above about 28% (no sharp cut-off); inactive means mostly below about 43%.

Assay: A qHTS for Small Molecule Inhibitors of Shiga Toxin; further: 0% is about no effect
Conditions: Vero cells, Shiga toxin protein synthesis inhibition reporter; at 38.7 µM, hits give high values

Structure (SMILES)	inhibition
O=C(CSc1ccc(-c2ccccn2)nn1)Nc1ccccc1	47% (active)
Cn1c(Nc2ccccc2)cc(=O)n(C)c1=O	-6%
CCN(CC)CCCSc1nc2ccccc2s1	47.9%
N[C@@H](Cc1ccccc1)C(=O)N1CCC(C(=O)NCC(=O)Nc2ccc(F)cc2)CC1	9.91%
CCOC(=O)c1c(-c2ccc(-c3ccccc3)cc2)csc1NC(=O)CCC(=O)O	-3.4%
O=S(=O)(c1ccc(Cl)cc1)c1nc(-c2ccccc2F)oc1NCCN1CCOCC1	-6.01%
CSc1ncccc1C(=O)Nc1ccc(C)cn1	34%
Cc1ccc(C(C[N+](=O)[O-])c2c(C)cc3ccccn23)cc1 (stereo not drawn)	6.95%
COc1ccc(S(=O)(=O)c2c[nH]c(=S)[nH]c2=O)cc1Cl	-4.21%
Cc1cccc(C)c1NC(=S)N1CCCCCC1	-6.49%
Clc1ccc(-c2cc(-c3ccccn3)on2)c(Cl)c1	48.1%
COc1cc(NC(=O)c2ccccc2)c(OC)cc1NC(=O)Cc1ccccc1	-6.61%
Cc1ccc([N+](=O)[O-])cc1S(=O)(=O)N1CCCN(C)CC1	-3.46%
COc1cc(C(=O)N/C(=C\c2cn(C)c3ccccc23)C(=O)N2CCOCC2)cc(OC)c1OC	-2.55%
NS(=O)(=O)c1ccc(NC(=O)COC(=O)c2ccc(Cl)nc2)cc1	-4.23%
CCC(NC(=O)c1ccccc1NC(=O)c1ccccc1)C(=O)NNC(=O)CSc1nc2ccccc2o1 (stereo not drawn)	23.3% (active)
O=C(NNC(=S)NC1CC2CCC1C2)c1ccc(Cl)cc1 (stereo not drawn)	12.4%
Cc1ccnc(NC(=O)c2ccc(Cl)c([N+](=O)[O-])c2)c1	50.2% (active)
O=C(Nc1ccc2oc(-c3ccc4ccccc4c3)nc2c1)c1cccs1	80.9% (active)
O=CN1CCN(C(=O)c2ccc3c(c2)OCO3)CC1	2.8%
Cc1nc(-c2ccc(Cl)cc2)sc1C(=O)CBr	52.5% (active)
COC(=O)CNC(=O)c1ccccc1F	-15.6%
O=C1C2C(c3ccccc3)CC=CC2C(c2ccoc2)N1Cc1ccccc1 (stereo not drawn)	-1.21%
O=C(CCn1nnc2ccccc21)OCC(=O)c1ccc([N+](=O)[O-])cc1	-9.08%

Structure (SMILES)	inhibition
CN1CCN(S(=O)(=O)c2cccc(C(=O)O)c2)CC1	24%
O=C1CCC/C(=N\NC(=O)NC2CCCCC2)C1	-0.774%
CCOc1ccc(OCc2cccc(C(=O)N(CC)CC)c2)cc1	160% (active)
CCOc1ccc(C(=O)Nc2ccncc2)cc1	77.7%
COc1ccc(OC)c(Nc2nc(-c3ccc(O)c(O)c3)cs2)c1	7.27%
O=C(N/N=C\c1cccnc1)c1cc(-c2ccccc2)nc2c(Cl)cccc12	-27%
Cc1ccc(-n2c(-c3ccc(Cl)cc3)n[nH]c2=S)cc1	4%
O=C(N/N=C/c1sc(N2CCCCC2)nc1-c1cccs1)c1cccnc1	-9.51%
COc1ccc(/C=C/C(=O)N2CCCC2)cc1OC	3.99%
CCN(CC)c1ccc(/C=N/Nc2nc(C)cc(=O)[nH]2)cc1	2.75%
CC(C)Oc1ccc(CN2CCC(n3nccc3NC(=O)c3cccnc3)CC2)cc1	-10.5%
CCN1CCN(C2CCCCC2NS(=O)(=O)c2ccc(Cl)cc2)CC1 (stereo not drawn)	-12.5%
CCc1ccccc1NC(=O)CSc1nnc(-c2ccncc2)o1	6.43%
NS(=O)(=O)c1ccc(-c2ccc(/C=C3\SC(=O)NC3=O)o2)cc1	-1.11%
Cc1cc(C)cc(OCC(=O)Nc2cc(NC(=O)COc3cc(C)cc(C)c3)cc(C(=O)O)c2)c1	-3.47%
CC(=NC1CCN(Cc2ccccc2)CC1)c1c(O)[nH]c(=O)[nH]c1=O	21%
COC(=O)c1ccccc1NC(=O)C1CCN(C(=O)N2CCOc3ccccc32)CC1	8.07%
CCn1cc(C(=O)OCC(=O)Nc2cccc(C)c2)c(=O)c2ccc(C)nc21	12.3%
Cc1nn(Cc2ccccc2Cl)c(Cl)c1C(=O)OC(C(=O)NC(N)=O)C(C)C (stereo not drawn)	8.84%
CN(C)CCCn1c(=O)n(Cc2ccccc2)c(=O)c2c3c(sc21)CCCCC3	-7.1%
CCC(C(=O)OC)n1cnc2scc(-c3ccc(C)cc3)c2c1=O (stereo not drawn)	-4.36%
O=C(NCC(=O)N1CCN(c2ccccc2F)CC1)c1cccs1	26.2%
CC(C)c1ccc(-c2noc(C3CCCN(S(C)(=O)=O)C3)n2)cc1 (stereo not drawn)	64.2% (active)
O=c1ccc2cc(S(=O)(=O)NCCCc3ccccc3)ccc2[nH]1	3.55%

Structure (SMILES)	inhibition
CN(C)S(=O)(=O)c1ccc(N/C=C(\[N+](=O)[O-])S(=O)(=O)c2ccccc2)cc1	-2.26%
O=C(COc1ccc(-n2cnnn2)cc1)Nc1ccccc1Cl	-8.42%
Cn1ncc2c(N3CCCCC3)nc(NCCCO)nc21	1.02%
O=S(=O)(c1ccc(Cl)s1)N1CCC2(CC1)OCCO2	6.74%
Cc1nnc(NC(=O)Nc2ccc(Cl)c(Cl)c2)s1	-3.3%
COc1ccc(C(=O)NC2CC(C)(C)Cc3c2cnn3-c2ccccc2C)o1 (stereo not drawn)	-10.5%
COc1cccc(C(=O)Nc2nnc(S(=O)(=O)N(C)c3ccccc3)s2)c1	3.08%
Cc1cccc(N2CCN(C(=O)COCc3cc(-c4ccc5c(c4)OCO5)on3)CC2)c1C	-8.35%
O=C(c1ccccc1)N1CCC(CC2CC(c3ccc(Cl)cc3)=NO2)(C(=O)NCC2CCCCC2)CC1 (stereo not drawn)	-0.8%
Cc1ccccc1C(=O)Nc1ccccc1NC(=O)c1ccccc1C	-1.64%
Cc1cc(O)c(NC(=O)c2ccc(C)c([N+](=O)[O-])c2)cc1C	57.7% (active)
Cc1ccc(C(=O)N/C(=C/c2cccnc2)C(=O)O)cc1	14.9%
Nc1ccc(N=Nc2ccccc2Cl)c(N)n1	105% (active)
CCCCNC(=O)N1CCCC(N(C)CCc2ccc(OC)c(OC)c2)C1 (stereo not drawn)	-2.02%
C=CCOC(=O)C1=C(C)NC(C)=C(C(=O)OCC=C)C1c1cccs1	86.3% (active)
COc1ccc(Nc2ncnc3sc(C)cc23)cc1	56.1% (active)
CCN(CC)C(=O)COc1coc(CN2CCN(Cc3ccccc3)CC2)cc1=O	-10.1%
O=C(Nc1ccccc1C(F)(F)F)c1cc(-c2ccc(O)cc2)on1	54.9% (active)
Cc1ccc(S(=O)(=O)NCCCn2ccnc2)cc1C(=O)NC(C)C	-5.57%
O=[N+]([O-])c1cc(C(F)(F)F)ccc1NCCc1ccncc1	2.61%
COc1ccccc1N1CCN(C(=O)c2cc(=O)c3cc(C)cc(C)c3o2)CC1	3.39%
CC(C)C(NC(=O)c1ccc(Cl)cc1)C(=O)O (stereo not drawn)	-21.4%
O=S(=O)(c1ccccc1)N1CN(Cc2ccc(F)cc2)c2nc3ccccc3nc21	45.9% (active)
CCOc1ccc(C(=O)Nc2c3c(nn2-c2ccccc2)CS(=O)(=O)C3)cc1	-5.21%

Structure (SMILES)	inhibition
COc1ccc(N(Cc2cc3ccc(C)cc3[nH]c2=O)S(=O)(=O)c2ccccc2)cc1	-1.62%
Cc1nn(CC2CC2)c(=O)n1N(C)c1ncc(C(F)(F)F)cc1Cl	-23.8%
CSc1ccc(S(=O)(=O)N2CCC(C(=O)NCc3ccncc3)CC2)cc1	-6.82%
Cc1cc(C)cc(NS(=O)(=O)Cc2ccccc2)c1	40.6%
CCC(=O)N1CCN(c2ccccc2NC(=O)COc2cccc(C)c2C)CC1	-4.98%
O=C(NCc1ccco1)C(c1ccncc1)N(C(=O)Cn1nnc2ccccc21)c1ccccc1 (stereo not drawn)	-3.36%
Cc1ccc(NC(=O)[C@H](Cc2ccccc2)NC(=O)C2CCNCC2)cc1	-0.595%
O=C1NC(=O)C(c2ccc(Cl)cc2)N1 (stereo not drawn)	-0.685%
C(=N/N1CCN(c2ccccc2)CC1)/c1cccs1	94.4% (active)
COc1cc(NC(=O)NCC2CCN(Cc3ccc(C)cc3)CC2)cc(OC)c1OC	19.7%
Cc1c(C(=O)Nc2cccc(-c3nnc4n3CCCCC4)c2)oc2ccccc12	35%
CC1CCCCC1NC(=O)CCS(=O)(=O)c1ccc2c(c1)NC(=O)CO2 (stereo not drawn)	49.7%
Cc1noc(C)c1C(=O)NCCc1ccc(S(N)(=O)=O)cc1	10.5%
O=C(CN1C(=O)S/C(=C\c2ccccc2F)C1=O)NCCCn1ccnc1	1.8%
COc1ccc(C2CC(c3ccc([N+](=O)[O-])cc3)=NN2C(C)=O)cc1 (stereo not drawn)	37.4% (active)
Nc1nc(CC(=O)CSc2ccc(Cl)cc2)nc(Nc2ccc(F)cc2)n1	-6.2%
O=C(NCc1ccccn1)c1cc(Br)ccc1Cl	29.6%
Cc1cccc(NC(=S)NCCN(C2CCCCC2)C2CCCC2)c1	19.2%
Cc1ccc(NC(=O)Nc2cccc(C(F)(F)F)c2)nc1	52.4%
Cc1ccc(C)c(S(=O)(=O)N2CCN(C(=O)Nc3ccccc3)CC2)c1	17.4%
O=C(Nc1ccc(Cl)cc1)c1ccsn1	71.9% (active)
